Targets with a hit are over-represented here; the source holds about 7,900 in all. About 0.6% of all pairs of compound and target were hits.
How the values were obtained:
Assay in all cases: log2 fold change, soluble protein after heating vs DMSO (PISA); higher = thermal stabilisation; K562 cells, 10 uM, 30 min; active = over 0.2 and 3.5 SD of the protein, either way, in both replicates (recomputed)
[1] = compound: CS(=O)(=O)c1ccc(-c2cnc(N)c(C(=O)Nc3ccccc3)n2)cc1
Procedure, shortened: (§1)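 K562 cells at 2×10^6 cells/mL were treated with 10 μM compound for 30 min. Aliquots were heated for 3 min across 48°C-58°C, pooled, and extracted in PBS with 0.5% NP-40 at 4°C; soluble protein was the supernatant after 21,000xg for 90 min. Soluble protein was quantified by TMTpro 16plex LC-MS/MS with channel sums equalised, and reported as log2 fold change in thermal stability against DMSO controls, with values from duplicates.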

crizotinib = compound: C[C@@H](Oc1cc(-c2cnn(C3CCNCC3)c2)cnc1N)c1c(Cl)ccc(F)c1Cl [crizotinib]
Procedure, shortened: as §1

[2] = compound: C[C@@H]1COCCN1C2=NC(=NC(=C2)C3(CC3)S(=O)(=O)C)C4=C5C=CNC5=CC=C4
Procedure, shortened: as §1

[3] = compound: C[C@H](C1=CC=C(C=C1)C(=O)NC2=C3C=CNC3=NC=C2)N
Procedure, shortened: as §1

duvelisib = compound: C[C@H](Nc1ncnc2nc[nH]c12)c1cc2cccc(Cl)c2c(=O)n1-c1ccccc1 [duvelisib]
Procedure, shortened: as §1

gandotinib = compound: Cc1cc(Nc2cc(CN3CCOCC3)c3nc(C)c(Cc4ccc(Cl)cc4F)n3n2)n[nH]1 [gandotinib]
Procedure, shortened: as §1

tozasertib = compound: Cc1cc(Nc2cc(N3CCN(C)CC3)nc(Sc3ccc(NC(=O)C4CC4)cc3)n2)n[nH]1 [tozasertib]
Procedure, shortened: as §1

[4] = compound: Cc1cc(SCc2sc(-c3ccc(C(F)(F)F)cc3)nc2C)ccc1OCC(=O)O
Procedure, shortened: as §1

doramapimod = compound: Cc1ccc(-n2nc(C(C)(C)C)cc2NC(=O)Nc2ccc(OCCN3CCOCC3)c3ccccc23)cc1 [doramapimod]
Procedure, shortened: as §1

ispinesib = compound: Cc1ccc(C(=O)N(CCCN)[C@@H](c2nc3cc(Cl)ccc3c(=O)n2Cc2ccccc2)C(C)C)cc1 [ispinesib]
Procedure, shortened: as §1

Measured: log2 fold change

GSTP1 (UniProt P09211)
inactive: [1] 0.023 | crizotinib 0.038 | [2] 0.033 | [3] -0.067 | duvelisib 0.037 | gandotinib -0.005 | tozasertib -0.008 | [4] 0 | doramapimod -0.019 | ispinesib 0.058

GALNT4 (UniProt Q8N4A0)
Chain of UniProt Q8N4A0 (Q8N4A0 whole entry, looked up): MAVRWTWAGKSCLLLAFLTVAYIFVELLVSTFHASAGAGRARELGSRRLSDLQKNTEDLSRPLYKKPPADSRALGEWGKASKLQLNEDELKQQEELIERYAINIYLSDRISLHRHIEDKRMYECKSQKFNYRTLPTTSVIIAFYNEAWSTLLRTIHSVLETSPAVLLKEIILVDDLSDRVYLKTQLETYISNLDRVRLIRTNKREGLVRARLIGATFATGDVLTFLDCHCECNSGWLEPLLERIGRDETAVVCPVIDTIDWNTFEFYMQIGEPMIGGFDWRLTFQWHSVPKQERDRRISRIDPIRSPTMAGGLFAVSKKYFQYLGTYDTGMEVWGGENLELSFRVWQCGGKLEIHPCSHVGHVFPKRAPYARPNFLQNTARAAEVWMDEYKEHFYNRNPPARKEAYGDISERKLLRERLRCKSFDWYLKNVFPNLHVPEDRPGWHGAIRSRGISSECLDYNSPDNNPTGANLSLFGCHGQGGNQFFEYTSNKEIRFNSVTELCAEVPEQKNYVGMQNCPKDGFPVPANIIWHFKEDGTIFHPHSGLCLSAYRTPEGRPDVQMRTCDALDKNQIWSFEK
inactive: [1] 0.047 | crizotinib -0.068 | [2] 0.156 | [3] 0.017 | duvelisib 0.09 | gandotinib -0.153 | tozasertib -0.028 | [4] 0.036 | doramapimod 0.013 | ispinesib 0.04

GLUD2 (UniProt P49448)
inactive: [1] 0.102 | crizotinib 0.003 | [2] 0.011 | [3] -0.062 | duvelisib 0.191 | gandotinib 0.064 | tozasertib -0.095 | [4] 0.016 | doramapimod 0.041 | ispinesib 0

GAPVD1 isoform 6 (UniProt Q14C86)
Chain of UniProt Q14C86 (Q14C86 whole entry, looked up): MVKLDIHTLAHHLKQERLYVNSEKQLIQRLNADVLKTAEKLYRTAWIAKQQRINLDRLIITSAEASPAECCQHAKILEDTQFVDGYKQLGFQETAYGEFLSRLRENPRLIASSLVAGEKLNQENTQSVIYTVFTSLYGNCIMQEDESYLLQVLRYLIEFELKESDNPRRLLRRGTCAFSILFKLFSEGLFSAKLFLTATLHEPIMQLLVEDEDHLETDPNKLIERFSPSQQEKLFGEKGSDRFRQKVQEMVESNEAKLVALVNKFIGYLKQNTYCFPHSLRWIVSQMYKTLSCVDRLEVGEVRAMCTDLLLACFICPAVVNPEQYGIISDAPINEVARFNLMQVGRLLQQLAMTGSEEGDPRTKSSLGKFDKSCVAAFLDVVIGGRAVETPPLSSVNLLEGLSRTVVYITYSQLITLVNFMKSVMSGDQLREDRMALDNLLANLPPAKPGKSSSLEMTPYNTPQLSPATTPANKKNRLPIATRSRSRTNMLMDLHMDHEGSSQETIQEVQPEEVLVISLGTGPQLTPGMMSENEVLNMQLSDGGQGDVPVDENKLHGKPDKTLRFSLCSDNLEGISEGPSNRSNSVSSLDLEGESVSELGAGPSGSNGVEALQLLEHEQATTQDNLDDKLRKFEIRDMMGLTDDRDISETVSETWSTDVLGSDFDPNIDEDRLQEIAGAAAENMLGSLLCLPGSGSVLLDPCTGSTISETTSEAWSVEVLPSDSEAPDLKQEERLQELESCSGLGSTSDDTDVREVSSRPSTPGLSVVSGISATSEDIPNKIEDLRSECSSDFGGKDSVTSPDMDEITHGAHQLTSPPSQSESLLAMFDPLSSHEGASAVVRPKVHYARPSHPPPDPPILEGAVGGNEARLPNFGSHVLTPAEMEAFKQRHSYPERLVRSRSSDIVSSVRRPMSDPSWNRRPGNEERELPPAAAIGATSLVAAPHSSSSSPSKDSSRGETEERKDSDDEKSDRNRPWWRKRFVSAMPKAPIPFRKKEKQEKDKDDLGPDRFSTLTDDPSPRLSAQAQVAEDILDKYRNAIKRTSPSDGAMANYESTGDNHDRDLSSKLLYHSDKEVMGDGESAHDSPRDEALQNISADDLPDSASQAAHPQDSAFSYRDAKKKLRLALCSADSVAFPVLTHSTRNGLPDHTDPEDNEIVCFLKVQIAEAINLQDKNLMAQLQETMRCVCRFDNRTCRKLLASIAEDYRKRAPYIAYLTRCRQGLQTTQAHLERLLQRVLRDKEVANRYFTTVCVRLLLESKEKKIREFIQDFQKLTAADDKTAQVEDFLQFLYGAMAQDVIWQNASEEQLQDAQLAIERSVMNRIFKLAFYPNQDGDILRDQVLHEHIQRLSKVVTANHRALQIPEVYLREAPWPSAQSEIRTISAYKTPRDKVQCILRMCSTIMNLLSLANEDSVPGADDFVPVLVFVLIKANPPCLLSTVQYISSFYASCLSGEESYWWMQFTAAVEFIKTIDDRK
inactive: [1] -0.012 | crizotinib -0.145 | [2] 0.017 | [3] 0.075 | duvelisib -0.058 | gandotinib -0.081 | tozasertib 0.061 | [4] 0.147 | doramapimod 0.038 | ispinesib -0.133

GYG1 (UniProt P46976)
inactive: [1] -0.223 | crizotinib -0.037 | [2] -0.15 | [3] 0.018 | duvelisib -0.057 | gandotinib -0.12 | tozasertib 0.072 | [4] 0.09 | doramapimod 0.072 | ispinesib -0.12

HNRNPK isoform 2 (UniProt P61978)
inactive: [1] -0.01 | crizotinib 0.072 | [2] 0.074 | [3] -0.028 | duvelisib 0.036 | gandotinib -0.108 | tozasertib -0.021 | [4] 0.052 | doramapimod -0.064 | ispinesib -0.025

FIS1 (UniProt Q9Y3D6)
Chain of UniProt Q9Y3D6 (Q9Y3D6 whole entry, looked up): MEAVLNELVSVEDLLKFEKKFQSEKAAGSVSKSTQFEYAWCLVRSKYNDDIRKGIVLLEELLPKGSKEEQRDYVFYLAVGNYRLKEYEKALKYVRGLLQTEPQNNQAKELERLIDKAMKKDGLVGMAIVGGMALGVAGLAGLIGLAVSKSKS
active: [3] -0.286
inactive: [1] -0.017 | crizotinib 0.045 | [2] 0.037 | duvelisib -0.143 | gandotinib 0.032 | tozasertib 0.079 | [4] 0.071 | doramapimod 0.02 | ispinesib -0.007

GEMIN2 (UniProt O14893)
Chain of UniProt O14893 (O14893 whole entry, looked up): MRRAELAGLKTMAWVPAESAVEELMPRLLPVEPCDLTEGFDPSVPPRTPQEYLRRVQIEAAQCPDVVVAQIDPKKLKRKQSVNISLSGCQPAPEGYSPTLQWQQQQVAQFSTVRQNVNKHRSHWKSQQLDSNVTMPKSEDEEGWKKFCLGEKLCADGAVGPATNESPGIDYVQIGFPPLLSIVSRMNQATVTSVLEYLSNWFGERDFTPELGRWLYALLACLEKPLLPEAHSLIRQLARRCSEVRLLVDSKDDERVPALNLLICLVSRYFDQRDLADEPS
inactive: [1] 0.032 | crizotinib -0.043 | [2] 0.001 | [3] 0.061 | duvelisib -0.129 | gandotinib 0.02 | [4] -0.013 | doramapimod 0.029 | ispinesib -0.149

HAX1 (UniProt O00165)
inactive: [1] 0.02 | crizotinib -0.235 | [2] -0.043 | [3] 0.16 | duvelisib -0.062 | gandotinib -0.174 | tozasertib -0.071 | [4] 0.014 | doramapimod 0.035
active: ispinesib -0.59

GHDC (UniProt Q8N2G8)
Chain of UniProt Q8N2G8 (Q8N2G8 whole entry, looked up): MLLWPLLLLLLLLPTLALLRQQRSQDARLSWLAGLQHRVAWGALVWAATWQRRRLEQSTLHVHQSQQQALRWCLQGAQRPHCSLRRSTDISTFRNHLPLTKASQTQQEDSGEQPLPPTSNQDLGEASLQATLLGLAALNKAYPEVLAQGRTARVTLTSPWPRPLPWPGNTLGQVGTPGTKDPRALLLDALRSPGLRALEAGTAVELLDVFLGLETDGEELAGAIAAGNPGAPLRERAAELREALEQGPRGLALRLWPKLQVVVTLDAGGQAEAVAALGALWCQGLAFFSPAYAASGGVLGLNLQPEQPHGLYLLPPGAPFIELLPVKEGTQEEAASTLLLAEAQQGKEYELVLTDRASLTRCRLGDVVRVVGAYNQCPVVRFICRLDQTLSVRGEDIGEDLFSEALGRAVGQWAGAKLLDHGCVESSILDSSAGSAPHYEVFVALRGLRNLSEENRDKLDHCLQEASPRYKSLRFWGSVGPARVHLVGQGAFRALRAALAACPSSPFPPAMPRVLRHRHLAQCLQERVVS
inactive: [1] 0.041 | crizotinib -0.02 | [2] 0.021 | [3] -0.074 | duvelisib 0.043 | gandotinib 0.002 | tozasertib -0.01 | [4] -0.039 | doramapimod -0.041 | ispinesib -0.132

HIKESHI (UniProt Q53FT3)
inactive: [1] -0.007 | crizotinib 0.067 | [2] 0.182 | [3] -0.023 | duvelisib 0.101 | gandotinib -0.033 | tozasertib 0.023 | [4] -0.021 | doramapimod -0.013 | ispinesib 0.192

GOPC (UniProt Q9HD26)
inactive: [1] 0.218 | crizotinib 0.293 | [2] -0.043 | [3] 0.294 | duvelisib -0.003 | gandotinib 0.101 | tozasertib 0.144 | [4] 0.091 | doramapimod 0.061 | ispinesib 0.038

FDPS (UniProt P14324)
active: crizotinib -0.768 | ispinesib -0.493
inactive: [1] 0.07 | [2] 0.073 | [3] 0.117 | duvelisib 0.059 | gandotinib -0.091 | tozasertib -0.193 | [4] 0.222 | doramapimod 0.004

GSK3A (UniProt P49840)
inactive: crizotinib 0.129 | [2] 0.053 | [3] 0.015 | duvelisib 0.044 | gandotinib 0.201 | tozasertib -0.006 | [4] 0.015 | doramapimod -0.039 | ispinesib 0.072
active: [1] 0.322

GLIPR2 (UniProt Q9H4G4)
active: ispinesib -0.459
inactive: [1] 0.034 | crizotinib -0.243 | [2] -0.018 | [3] -0.064 | duvelisib 0.1 | gandotinib 0.157 | tozasertib -0.062 | [4] 0.007 | doramapimod -0.01

HHEX (UniProt Q03014)
inactive: [1] -0.014 | crizotinib -0.027 | [2] -0.104 | [3] 0.49 | duvelisib -0.072 | gandotinib -0.042 | tozasertib -0.019 | [4] 0.021 | doramapimod 0.05 | ispinesib -0.128

FAT1 (UniProt Q14517)
inactive: [1] 0.027 | crizotinib 0.061 | [2] -0.054 | [3] 0.144 | duvelisib 0.026 | gandotinib 0.061 | tozasertib -0.124 | [4] 0.009 | ispinesib -0.096
active: doramapimod -0.435

FBXO3 (UniProt Q9UK99)
inactive: [1] 0.055 | crizotinib 0.005 | [2] -0.095 | [3] 0.008 | duvelisib -0.025 | gandotinib -0.112 | tozasertib -0.046 | [4] -0.025 | doramapimod -0.003 | ispinesib 0.082

GINS2 (UniProt Q9Y248)
inactive: [1] -0.066 | crizotinib -0.036 | [2] -0.046 | [3] -0.15 | duvelisib 0.164 | gandotinib 0.004 | tozasertib 0.145 | [4] 0.247 | doramapimod 0.026 | ispinesib 0.167

FBXO42 (UniProt Q6P3S6)
inactive: [1] 0.077 | [2] 0.127 | [3] -0.064 | duvelisib 0.076 | gandotinib -0.022 | tozasertib 0.105 | [4] 0.063 | doramapimod 0.01 | ispinesib -0.015
active: crizotinib 0.4

GAK (UniProt O14976)
inactive: [1] 0.49 | crizotinib 0.115 | [2] -0.081 | [3] 1.26 | duvelisib -0.245 | gandotinib 0.02 | tozasertib 0.223 | [4] -0.121 | doramapimod 0.206 | ispinesib -0.157

HLTF (UniProt Q14527)
inactive: [1] -0.034 | crizotinib 0.045 | [2] -0.143 | [3] 0.006 | duvelisib -0.006 | gandotinib -0.078 | tozasertib -0.023 | [4] 0.063 | doramapimod -0.003 | ispinesib 0.006

HNRNPF (UniProt P52597)
inactive: [1] -0.016 | crizotinib -0.152 | [2] 0.047 | [3] -0.004 | duvelisib -0.061 | gandotinib -0.07 | tozasertib 0.071 | [4] 0.119 | doramapimod -0.03 | ispinesib -0.092

HS1BP3 (UniProt Q53T59)
inactive: [1] 0.06 | crizotinib -0.044 | [2] 0.028 | [3] 0.143 | duvelisib 0.096 | [4] -0.012 | doramapimod 0.089 | ispinesib -0.165

GSTT1 (UniProt P30711)
active: crizotinib 0.332
inactive: [2] 0.19 | [3] 0.002 | duvelisib 0.1 | gandotinib 0.19 | tozasertib 0.017 | [4] -0.061 | doramapimod -0.003 | ispinesib 0.026

HSPA8 (UniProt E9PN89)
inactive: [1] 0.12 | crizotinib 0.063 | [2] 0.024 | [3] 0.377 | gandotinib -0.068 | tozasertib -0.122 | doramapimod 0

GOLGA8R (UniProt I6L899)
Chain of UniProt I6L899 (I6L899 whole entry, looked up): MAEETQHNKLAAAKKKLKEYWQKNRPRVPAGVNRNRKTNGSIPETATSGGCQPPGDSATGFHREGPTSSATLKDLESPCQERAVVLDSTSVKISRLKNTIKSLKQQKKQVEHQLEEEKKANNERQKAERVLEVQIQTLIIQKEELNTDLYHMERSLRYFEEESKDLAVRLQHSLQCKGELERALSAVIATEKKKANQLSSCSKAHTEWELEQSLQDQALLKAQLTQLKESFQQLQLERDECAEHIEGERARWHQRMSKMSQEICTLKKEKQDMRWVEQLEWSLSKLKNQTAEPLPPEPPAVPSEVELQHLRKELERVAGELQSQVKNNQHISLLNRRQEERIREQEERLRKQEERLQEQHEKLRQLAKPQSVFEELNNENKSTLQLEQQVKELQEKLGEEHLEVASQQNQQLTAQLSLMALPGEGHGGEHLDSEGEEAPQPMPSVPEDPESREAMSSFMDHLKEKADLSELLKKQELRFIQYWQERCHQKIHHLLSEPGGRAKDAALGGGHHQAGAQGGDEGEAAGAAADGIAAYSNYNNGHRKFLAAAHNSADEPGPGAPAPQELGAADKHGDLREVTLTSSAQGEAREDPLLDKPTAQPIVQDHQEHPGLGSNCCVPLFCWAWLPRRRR
inactive: crizotinib -0.009 | [3] -0.059 | duvelisib 0.242 | gandotinib 0.324 | tozasertib -0.033 | [4] -0.067 | doramapimod 0.108 | ispinesib -0.038

FYB1 isoform 3 (UniProt O15117)
active: duvelisib -0.344
inactive: [1] -0.025 | crizotinib -0.11 | [2] 0.046 | gandotinib 0.057 | tozasertib 0.009 | [4] 0.067 | doramapimod 0.021 | ispinesib -0.083

GID4 (UniProt Q8IVV7)
Chain of UniProt Q8IVV7 (Q8IVV7 whole entry, looked up): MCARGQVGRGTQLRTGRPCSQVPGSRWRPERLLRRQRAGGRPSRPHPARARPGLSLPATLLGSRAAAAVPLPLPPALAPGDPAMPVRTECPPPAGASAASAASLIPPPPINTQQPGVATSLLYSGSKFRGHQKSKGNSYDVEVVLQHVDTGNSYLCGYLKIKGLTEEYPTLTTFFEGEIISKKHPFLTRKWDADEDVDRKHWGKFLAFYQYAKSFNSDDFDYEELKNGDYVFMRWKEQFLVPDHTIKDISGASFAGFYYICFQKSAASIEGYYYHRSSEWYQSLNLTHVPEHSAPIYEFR
inactive: [1] 0 | [2] 0.054 | [3] -0.006 | duvelisib 0.009 | gandotinib 0.034 | tozasertib 0.052 | [4] 0.032 | ispinesib 0.044

FBXO9 (UniProt Q9UK97)
inactive: crizotinib 0.028 | [3] -0.046 | duvelisib -0.03 | gandotinib -0.151 | tozasertib -0.071 | [4] 0.079 | doramapimod -0.081 | ispinesib -0.057

GBA2 (UniProt Q9HCG7)
Chain of UniProt Q9HCG7 (Q9HCG7 whole entry, looked up): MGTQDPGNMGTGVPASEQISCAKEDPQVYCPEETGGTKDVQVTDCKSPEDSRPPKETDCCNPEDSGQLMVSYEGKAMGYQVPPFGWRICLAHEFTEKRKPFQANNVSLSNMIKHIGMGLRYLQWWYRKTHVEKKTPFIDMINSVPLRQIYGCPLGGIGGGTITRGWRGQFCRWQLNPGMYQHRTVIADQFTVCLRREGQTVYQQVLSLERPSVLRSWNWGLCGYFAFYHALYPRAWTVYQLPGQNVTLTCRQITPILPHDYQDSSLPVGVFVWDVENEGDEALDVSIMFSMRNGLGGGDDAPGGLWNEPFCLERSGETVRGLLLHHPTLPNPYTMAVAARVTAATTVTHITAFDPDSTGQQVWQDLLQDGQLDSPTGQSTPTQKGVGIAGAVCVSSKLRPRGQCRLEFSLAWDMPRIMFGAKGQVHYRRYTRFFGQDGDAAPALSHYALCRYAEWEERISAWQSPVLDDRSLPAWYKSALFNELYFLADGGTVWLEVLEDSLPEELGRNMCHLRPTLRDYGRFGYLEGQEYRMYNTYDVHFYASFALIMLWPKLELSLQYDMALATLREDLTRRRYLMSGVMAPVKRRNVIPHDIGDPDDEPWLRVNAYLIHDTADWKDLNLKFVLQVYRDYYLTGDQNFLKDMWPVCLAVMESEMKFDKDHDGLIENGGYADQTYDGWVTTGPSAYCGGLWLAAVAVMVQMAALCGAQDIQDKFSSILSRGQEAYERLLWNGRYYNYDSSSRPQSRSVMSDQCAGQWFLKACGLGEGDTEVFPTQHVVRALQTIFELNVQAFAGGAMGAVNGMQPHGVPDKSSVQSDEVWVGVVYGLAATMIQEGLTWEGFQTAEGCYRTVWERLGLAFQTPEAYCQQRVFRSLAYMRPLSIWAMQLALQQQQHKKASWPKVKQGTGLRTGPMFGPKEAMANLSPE
inactive: [1] 0.091 | crizotinib 0.094 | [2] 0.051 | [3] 0.004 | duvelisib 0.041 | tozasertib -0.053 | [4] 0.067 | doramapimod 0.056

GPD1 (UniProt P21695)
inactive: [1] -0.036 | [2] 0.034 | [3] -0.482 | duvelisib 0.124 | gandotinib 0.094 | tozasertib -0.072 | [4] -0.034 | ispinesib 0.046

— the supplement of paper PMC10849652
